A number with no mark means an inactive call. Results filed as inconclusive are left out. Activity calls are given as the source filed them. Unless noted, the call rests on the fitted dose curve; in most records, active means well fitted curve in either direction with a large enough effect (not every such curve was filed as active); inconclusive means small, poorly fitted or top-dose-only effect, or another doubt; inactive means flat fitted curve, though single readings scatter.

Assay [1] has as its target Lysosomal acid glucosylceramidase (Homo sapiens) (UniProt P04062). Briefly: Glucocerebrosidase-p2 (AID 348; in the data active means potency below about 10 µM; further: potency means the concentration at half of the fitted maximal effect). Particulars: purified GBA, blue fluorogenic substrate, 40 min. The method, boiled down:
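Compounds titrated from 0.6 nM upwards against 0.2 nM enzyme in pH 5.9 citric acid/KH2PO4, taurocholate, tween-20; blue fluorogenic substrate 80 uM, 40 min room temperature, stopped and read Ex 365/Em 440 for AC50.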

Assay [2] is described as follows: AP1 Signaling Pathway (AID 357).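 Further: ME-180 reporter cells stimulated with EGF at its EC50 level; on the % scale 0 is the no-effect control and ±100 the full control effect.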 As to conditions: ME-180 AP-1-bla reporter, EGF-induced, beta-lactamase ratio, 5 h; at 7.69 µM (top of the series) unless noted. Put shortly:
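A ratiometric CCF4 readout (405 nm excitation; 460 and 530 nm emission) quantified AP-1-driven beta-lactamase in ME-180 cells after 5 h with compound and EC50 EGF; AC50 values were derived for activators and inhibitors.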

Assay [3] deals with Cytochrome P450 1A2 (Homo sapiens) (UniProt P05177). The experiment in a line: p450-cyp1a2 (AID 410; calls by dose curve; further: potency means the concentration at half of the fitted maximal effect;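 on activity change, negative = inhibition: -100% = full effect of reference inhibitor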). Particulars: recombinant CYP1A2, luciferin-ME demethylation, luminescence; series mostly up to 11.4 µM. The method, boiled down: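 20nM CYP1A2 with 100uM Luciferin-ME (at Km) in 100mM KPO4; compound preincubated 10 min, NADPH regeneration added, 60 min at room temperature. Luciferin quantified by luminescence after detection reagent; normalized to 57 uM furafylline.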
Cytochrome P450 1A2 (Homo sapiens), sequence (P05177 whole entry, looked up): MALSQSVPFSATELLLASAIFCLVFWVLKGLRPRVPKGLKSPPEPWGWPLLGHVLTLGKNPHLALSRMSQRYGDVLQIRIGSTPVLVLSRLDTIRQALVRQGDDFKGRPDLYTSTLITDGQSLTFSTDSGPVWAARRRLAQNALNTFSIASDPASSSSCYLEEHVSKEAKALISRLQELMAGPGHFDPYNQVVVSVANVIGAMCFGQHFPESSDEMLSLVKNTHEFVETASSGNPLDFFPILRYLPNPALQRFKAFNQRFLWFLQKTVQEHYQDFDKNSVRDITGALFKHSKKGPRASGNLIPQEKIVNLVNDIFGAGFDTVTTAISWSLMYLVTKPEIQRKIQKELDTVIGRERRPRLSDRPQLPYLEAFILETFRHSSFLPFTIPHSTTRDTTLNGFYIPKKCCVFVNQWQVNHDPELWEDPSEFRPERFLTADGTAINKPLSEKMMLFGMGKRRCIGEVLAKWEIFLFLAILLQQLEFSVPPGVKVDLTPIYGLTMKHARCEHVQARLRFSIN

Assay [4] is described as follows: NFAT Signaling Pathway (AID 444).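 Further: carbachol stimulus at about its EC50 of 1 µM final; on the % scale 0 is the no-effect control and ±100 the full control effect.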 Particulars: Jurkat NFAT-bla M1, carbachol, beta-lactamase ratio, 5 h; at 7.69 µM (top of the series) unless noted. The method, boiled down: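 Jurkat cells with NFAT-driven β-lactamase reporter and co-expressed M1 receptor, stimulated with carbachol (final 1 uM, ~EC50), compound titration, 5 h at 37 °C. CCF4 loaded 1 h at RT; 460/530 nm ratio gave %activity and AC50.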

The nature of assay [5]: Stat Signaling Pathway (AID 446).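 Further: ME-180 cervical cancer cells given 40 pM IL-6 alongside compound; SIE-controlled beta-lactamase reporter measured as 460/530 nm FRET emission ratio; on the % scale 0 is the no-effect control and ±100 the full control effect.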 Particulars: ME-180 (cervical carcinoma) SIE beta-lactamase reporter, IL-6 stimulated, 5 h; at 7.69 µM (top of the series) unless noted. Put shortly:
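ME-180 cells carrying a SIE-driven beta-lactamase reporter are stimulated with 40 pM IL-6 for 5 h at 37C in the presence of compound. The 460/530 nm FRET substrate ratio is read after 2.5 h at RT. Data are normalised to 300 pM IL-6 and to 125 nM JAK inhibitor controls.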

The target of assay [6] is Glucocorticoid receptor (Homo sapiens) (UniProt P04150). Briefly: GR-GFP Redistribution (AID 450;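 active means compounds whose dose series gives a full or clear partial fitted curve of increased nuclear translocation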; further: potency means the concentration at half of the fitted maximal effect). Particulars: U2OS GR-GFP nuclear translocation, laser cytometry, 2 h.
Glucocorticoid receptor (Homo sapiens), sequence (P04150 whole entry, looked up): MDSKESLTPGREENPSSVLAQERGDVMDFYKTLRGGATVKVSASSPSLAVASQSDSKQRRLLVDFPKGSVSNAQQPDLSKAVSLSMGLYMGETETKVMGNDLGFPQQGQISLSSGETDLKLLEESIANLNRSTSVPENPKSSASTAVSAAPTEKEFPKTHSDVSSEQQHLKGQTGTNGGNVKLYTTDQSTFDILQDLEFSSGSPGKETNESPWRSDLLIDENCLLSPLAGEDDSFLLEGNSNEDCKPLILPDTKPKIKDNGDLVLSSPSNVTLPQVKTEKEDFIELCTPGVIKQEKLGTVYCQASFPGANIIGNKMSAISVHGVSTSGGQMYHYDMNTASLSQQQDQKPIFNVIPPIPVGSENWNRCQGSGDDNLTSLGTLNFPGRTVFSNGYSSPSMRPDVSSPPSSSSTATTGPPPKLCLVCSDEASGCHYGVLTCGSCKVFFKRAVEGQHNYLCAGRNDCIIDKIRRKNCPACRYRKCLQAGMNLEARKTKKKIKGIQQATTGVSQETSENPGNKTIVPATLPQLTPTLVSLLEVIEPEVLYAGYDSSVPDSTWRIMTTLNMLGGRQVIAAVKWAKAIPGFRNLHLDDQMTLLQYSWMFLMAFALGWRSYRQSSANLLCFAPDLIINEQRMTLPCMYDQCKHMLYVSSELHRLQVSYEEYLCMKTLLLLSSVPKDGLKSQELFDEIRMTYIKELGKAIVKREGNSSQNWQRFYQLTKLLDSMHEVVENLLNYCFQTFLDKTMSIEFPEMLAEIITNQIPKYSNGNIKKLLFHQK
For assay [7] the target is unchanged. Briefly: GR-EFC Redistribution (AID 451; calls by dose curve; further: potency means the concentration at half of the fitted maximal effect). As to conditions: CHO-K1 GR-EFC translocation, beta-gal luminescence, 2 h. Put shortly:
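CHO-K1 cells expressing nuclear EA and GR-ED fragments of b-gal; compounds titrated up to 46 uM final, 2 h at 37 C. GR nuclear translocation read as complemented b-gal luminescence after 1 h RT detection.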

In assay [8] the target is 3',5'-cyclic-AMP phosphodiesterase 4B (Homo sapiens) (UniProt Q07343). The experiment in a line: qHTS Assay for Inhibitors of PDE-IV (AID 607; active means well fitted activation curve with a large enough effect in the main read-out, with a control signal flat, not every such curve was filed as active; further: % of control where 0% means no effect). As to conditions: HEK293 ACTOne CNG channel cells, membrane potential fluorescence; series mostly up to 22.9 µM. Put shortly:
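HEK293 ACTOne cells with CNG channel (1000/well), endogenous PDE4; membrane potential dye, compounds up to 22.9 uM final. Fluorescence Ex 535/Em 590; RO 20-1724 (100 uM final) as reference.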

In assay [9] the target is Cytochrome P450 2C9 (Homo sapiens) (UniProt P11712). The experiment in a line: qHTS Assay for Inhibitors and Substrates of Cytochrome P450 2C9 (AID 883; active means well fitted curve in the direction sought with a large enough effect; an effect the other way counts as inactive or inconclusive; further: potency means the concentration at half of the fitted maximal effect; nearly all actives have a fitted effect of over 60% in size). As to conditions: recombinant CYP2C9, luciferin-H luminescence, 60 min; series mostly up to 11.4 µM. The method, boiled down:
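Human CYP2C9 (10nM) with Luciferin-H at 100uM (its KM) in 25mM KPO4; compound preincubated 10 min at 37C, then NADPH regeneration for 60 min at 37C. Luciferin read by luminescence after detection reagent; normalized to 57uM sulphaphenazole as full inhibition.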
(In general: In qHTS, concentration-response curves come from the screen itself.)

The target in assay [10] is Cytochrome P450 3A4 (Homo sapiens) (UniProt P08684). The experiment in a line: qHTS Assay for Inhibitors and Substrates of Cytochrome P450 3A4 (AID 884; active means well fitted curve in the direction sought with a large enough effect; an effect the other way counts as inactive or inconclusive; further: potency means the concentration at half of the fitted maximal effect; nearly all actives have a fitted effect of over 50% in size). Particulars: recombinant CYP3A4, Luciferin-PPXE luminescence; series mostly up to 57.1 µM. The method, boiled down: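 20 nM human CYP3A4 with 25 uM Luciferin-PPXE (at KM) in 200 mM KPO4, preincubated 10 min with compound; NADPH regeneration started a 60 min RT reaction. Luciferin detected by luminescence, normalized to 57 uM ketoconazole as full inhibition.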
Cytochrome P450 3A4 (Homo sapiens), sequence (P08684 whole entry, looked up): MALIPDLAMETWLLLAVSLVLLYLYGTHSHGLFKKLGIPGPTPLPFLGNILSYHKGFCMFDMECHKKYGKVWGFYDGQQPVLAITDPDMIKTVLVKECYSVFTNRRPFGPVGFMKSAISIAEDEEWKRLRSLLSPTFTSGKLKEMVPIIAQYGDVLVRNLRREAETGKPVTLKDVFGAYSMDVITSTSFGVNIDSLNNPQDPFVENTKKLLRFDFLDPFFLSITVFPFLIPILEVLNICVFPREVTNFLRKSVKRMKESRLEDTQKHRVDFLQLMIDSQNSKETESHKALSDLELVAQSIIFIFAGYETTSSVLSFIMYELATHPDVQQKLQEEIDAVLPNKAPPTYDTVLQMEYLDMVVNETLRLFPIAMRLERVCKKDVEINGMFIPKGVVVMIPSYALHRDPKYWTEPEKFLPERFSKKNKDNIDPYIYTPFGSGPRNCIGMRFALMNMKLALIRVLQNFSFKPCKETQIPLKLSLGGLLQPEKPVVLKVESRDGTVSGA

Assay [11] has the same target. Briefly: qHTS Assay for Activators of Cytochrome P450 3A4 (AID 885; active means well fitted curve in the direction sought with a large enough effect; an effect the other way counts as inactive or inconclusive; further: nearly all actives have a fitted effect of over 65% in size). As to conditions: recombinant CYP3A4, Luciferin-PPXE luminescence, 60 min; series mostly up to 11.4 µM. The method, boiled down: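 Human CYP3A4 (20 nM) with Luciferin-PPXE at 25 uM (its KM) in 200 mM KPO4; 10 min compound preincubation, then NADPH regeneration and 60 min reaction at RT. Luciferin read by luminescence; normalized to 57 uM ketoconazole full inhibition.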

Assay [12] addresses Mitogen-activated protein kinase 10 (Mus musculus) (UniProt Q61831). The experiment in a line: JNK3 AlphaScreen Assay (AID 530).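 Further: kinase came from lysate of stimulated human HepG2 cells; signal reports phosphorylation of biotinylated GST-cJun 1-79 at Ser73 with 10 µM ATP; on the % scale 0 is the no-effect control and ±100 the full control effect.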 As to conditions: JNK3 lysate, c-Jun phosphorylation; series mostly up to 11.4 µM. Put shortly: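 Pre-activated (IL-1β/TNFα) JNK3 in HepG2 lysates phosphorylates biotin-GST-cJun(1-79), 10 uM ATP; anti-phospho-cJun(Ser73) AlphaScreen read at room temperature, pH 7.6 Tris buffer. Compounds pre-incubated 15 min as titrations.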
In general terms: In Alpha technology, singlet oxygen from a donor bead excites a nearby acceptor bead.

The target of assay [13] is Cytochrome P450 2C19 (Homo sapiens) (UniProt P33261). Briefly: qHTS Assay for Inhibitors and Substrates of Cytochrome P450 2C19 (AID 899; active means well fitted curve in the direction sought with a large enough effect; an effect the other way counts as inactive or inconclusive; further: potency means the concentration at half of the fitted maximal effect; nearly all actives have a fitted effect of over 60% in size). As to conditions: recombinant CYP2C19, luciferin-H EGE luminescence; series mostly up to 11.4 µM. Put shortly: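 5 nM human CYP2C19 with 10uM Luciferin-H EGE (at KM) in 50mM KPO4, compound preincubated 10 min at 37C, then NADPH regeneration for 60 min at 37C. Luciferin read by luminescence after detection reagent; normalized to 57uM ketoconazole as full inhibition.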
Cytochrome P450 2C19 (Homo sapiens), sequence (P33261 whole entry, looked up): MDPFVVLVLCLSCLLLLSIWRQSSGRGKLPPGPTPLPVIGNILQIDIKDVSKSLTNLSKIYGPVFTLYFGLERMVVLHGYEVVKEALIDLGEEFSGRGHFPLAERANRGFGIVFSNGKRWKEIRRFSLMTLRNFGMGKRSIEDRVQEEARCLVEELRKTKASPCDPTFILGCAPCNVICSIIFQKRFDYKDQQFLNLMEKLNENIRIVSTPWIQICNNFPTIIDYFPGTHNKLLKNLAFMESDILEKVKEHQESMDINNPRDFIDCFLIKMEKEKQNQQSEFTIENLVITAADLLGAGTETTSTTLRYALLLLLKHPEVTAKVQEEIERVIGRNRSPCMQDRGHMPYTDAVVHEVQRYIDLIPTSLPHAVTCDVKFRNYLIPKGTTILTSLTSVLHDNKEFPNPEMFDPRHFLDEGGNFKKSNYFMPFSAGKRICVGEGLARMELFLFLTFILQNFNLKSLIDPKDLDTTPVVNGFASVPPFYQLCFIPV

Lysosomal acid glucosylceramidase (Homo sapiens), sequence (P04062 whole entry, looked up): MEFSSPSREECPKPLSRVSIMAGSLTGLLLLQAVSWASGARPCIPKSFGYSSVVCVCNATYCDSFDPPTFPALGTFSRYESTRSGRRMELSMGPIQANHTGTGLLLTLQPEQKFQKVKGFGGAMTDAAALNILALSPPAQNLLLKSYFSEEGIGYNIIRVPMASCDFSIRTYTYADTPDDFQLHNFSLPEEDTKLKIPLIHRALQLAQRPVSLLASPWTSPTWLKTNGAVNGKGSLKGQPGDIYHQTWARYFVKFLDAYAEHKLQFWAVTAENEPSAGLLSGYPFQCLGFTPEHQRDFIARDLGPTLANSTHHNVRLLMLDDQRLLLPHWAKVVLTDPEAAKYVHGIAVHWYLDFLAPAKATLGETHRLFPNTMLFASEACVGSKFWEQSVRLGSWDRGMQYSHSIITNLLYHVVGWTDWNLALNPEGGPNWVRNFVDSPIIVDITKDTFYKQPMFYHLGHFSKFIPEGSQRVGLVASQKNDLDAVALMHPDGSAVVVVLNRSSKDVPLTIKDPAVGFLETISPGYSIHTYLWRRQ
3',5'-cyclic-AMP phosphodiesterase 4B (Homo sapiens), sequence (Q07343 whole entry, looked up): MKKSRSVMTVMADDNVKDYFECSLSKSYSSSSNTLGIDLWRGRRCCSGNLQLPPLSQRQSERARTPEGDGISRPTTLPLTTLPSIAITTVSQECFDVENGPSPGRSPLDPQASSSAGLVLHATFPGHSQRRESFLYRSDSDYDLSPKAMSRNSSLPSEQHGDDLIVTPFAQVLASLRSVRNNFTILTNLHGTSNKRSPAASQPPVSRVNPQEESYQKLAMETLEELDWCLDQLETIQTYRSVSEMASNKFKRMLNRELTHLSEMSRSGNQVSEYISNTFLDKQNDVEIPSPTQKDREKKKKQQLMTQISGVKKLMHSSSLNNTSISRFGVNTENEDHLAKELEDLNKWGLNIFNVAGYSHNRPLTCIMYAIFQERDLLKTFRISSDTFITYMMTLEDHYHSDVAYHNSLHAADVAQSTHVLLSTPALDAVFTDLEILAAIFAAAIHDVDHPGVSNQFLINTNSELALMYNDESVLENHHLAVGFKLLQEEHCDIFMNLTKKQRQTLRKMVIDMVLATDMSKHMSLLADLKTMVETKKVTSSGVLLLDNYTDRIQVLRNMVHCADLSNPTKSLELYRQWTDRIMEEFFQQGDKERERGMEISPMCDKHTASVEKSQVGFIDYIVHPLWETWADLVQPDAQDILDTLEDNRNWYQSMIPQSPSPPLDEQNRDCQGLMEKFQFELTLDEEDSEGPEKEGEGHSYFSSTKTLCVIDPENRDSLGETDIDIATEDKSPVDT
Cytochrome P450 2C9 (Homo sapiens), sequence (P11712 whole entry, looked up): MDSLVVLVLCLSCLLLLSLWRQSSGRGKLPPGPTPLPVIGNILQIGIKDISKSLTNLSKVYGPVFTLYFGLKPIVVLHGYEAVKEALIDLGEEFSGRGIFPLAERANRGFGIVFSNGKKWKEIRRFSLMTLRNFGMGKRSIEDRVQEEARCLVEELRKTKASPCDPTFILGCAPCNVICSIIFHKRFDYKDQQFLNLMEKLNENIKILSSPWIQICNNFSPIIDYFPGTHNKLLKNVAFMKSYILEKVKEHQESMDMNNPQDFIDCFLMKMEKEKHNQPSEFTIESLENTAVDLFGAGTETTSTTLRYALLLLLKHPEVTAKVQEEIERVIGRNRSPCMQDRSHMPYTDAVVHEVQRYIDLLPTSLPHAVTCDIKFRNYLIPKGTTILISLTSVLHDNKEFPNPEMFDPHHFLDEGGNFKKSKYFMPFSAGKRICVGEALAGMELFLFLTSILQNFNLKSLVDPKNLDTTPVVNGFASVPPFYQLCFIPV

Take `Cc1ccc(S(=O)(=O)N[C@H](C(=O)O)C(C)C)cc1`: the figures for the Potency in assay [1], in assay [6] and in [7] were greater than 11.4 µM, greater than 46 µM and greater than 9.22 µM, respectively. Also, the activity change, negative = inhibition is 9.07% in [2] and -0.0198% in assay [4]. Also, the Potency result in assay [3] and in [8] was “inactive” in each case. In [5], the activity, negative = inhibition was -0.976%.

Consider `O=c1c(CCc2ccccc2)nc2cnc(Oc3cccc(Cl)c3)nc2n1C[C@H]1CCCO1`, for which the Potency in assay [1] was greater than 11.4 µM; in [3] it was 3.98 µM (active); in assay [6], greater than 9.22 µM; in assay [7] it was greater than 46 µM; in [9], 6.31 µM (active); in [10] it was 0.501 µM (active). The values for the activity change, negative = inhibition in assay [2] and in assay [4] were -27.5% and -15.5%, respectively. Further, the activity, negative = inhibition in [5] was -17.7%. The Potency result in [11] was “inactive”.

On to `O=C(O)c1nc(-c2ccccc2)[nH]c1C(=O)O`, for which the Potency in assay [1] is greater than 11.4 µM; in [3], 1 µM (active); in assay [6], greater than 46 µM; in assay [13] it was 3.16 µM (active). The results for the activity change, negative = inhibition in assay [2] and in assay [4] were -6.16% and -19.8%, respectively. In addition, in assay [5], the activity, negative = inhibition was -26.6%. Besides, the Potency entry in assay [12] and in assay [8] was “inactive” each time.

Take `COC(=O)N1CCC2(CCCN(Cc3cc(C(F)(F)F)cc(C(F)(F)F)c3)C2)CC1`: the Potency is greater than 11.4 µM in [1] and greater than 46 µM in assay [7]. Besides, the activity change, negative = inhibition in assay [2] is 12%; in assay [4], 0.959%. The Potency result in [3], in [12] and in assay [8] was “inactive” each time. Further, the activity, negative = inhibition in assay [5] was -1.27%.

For `N[C@@H](Cc1ccnnc1)C(=O)O`, the values for the Potency in assay [1] and in [6] were greater than 11.4 µM and greater than 46 µM, respectively. Also, the activity change, negative = inhibition in assay [2] is -10.1%; in assay [3], -10.6% [at 2.29 µM]; in [4], 13.5%. Besides, the activity, negative = inhibition in assay [5] is -4.41%. For the same molecule, the Potency result in assay [12] is “inactive”.

With `NC(N)=N[C@@H]1C(O)[C@H](N=C(N)N)[C@@H](O)C(O)[C@H]1O` (stereo not given in full), the Potency is greater than 11.4 µM in [1] and greater than 46 µM in [6]. Moreover, the activity change, negative = inhibition in [2] is -5.59%; in assay [3], -4.9% [at 2.29 µM]; in [4], 13.4%. In addition, in assay [5], the activity, negative = inhibition is -0.855%. Further, the Potency result in assay [12] and in assay [8] was “inactive” throughout.

In the case of `CN(CCc1ccccn1)c1ccc2c(c1)C(=O)c1ccccc1-2`, the Potency in assay [1] is greater than 2.29 µM; in assay [3] it was 0.158 µM (active); in assay [6], greater than 46 µM; in assay [7], greater than 9.22 µM; in assay [10] it was 3.16 µM (active); in assay [13], 2.51 µM (active). In addition, the activity change, negative = inhibition in assay [2] is 7.03%; in assay [4], 0.0317%. Moreover, the activity, negative = inhibition in assay [5] was -7.39%. For the same molecule, the Potency entry in assay [8] was “inactive”.

Take `O=C(O)CS(=O)c1ccc2c3c(cccc13)C(=O)c1ccccc1-2` (stereo not given): the Potency is greater than 11.4 µM in assay [1], 0.0631 µM (active) in assay [3] and greater than 9.22 µM in [7]. The activity change, negative = inhibition in assay [2] is -22.7%; in assay [4] it was -13.9%. Moreover, the activity, negative = inhibition in assay [5] was 1.69%. Further, the Potency entry in [12] and in assay [11] was “inactive” each time.

For the molecule `C[C@H]1C[C@H]2[C@H]3CCC4=CC(=O)C=C[C@@]4(C)[C@]3(F)[C@H](O)C[C@]2(C)[C@@]1(O)C(=O)COP(=O)(O)O`, the Potency in [1] was greater than 11.4 µM. Also, the activity change, negative = inhibition is -4.3% in [2] and 15.9% in assay [4]. Also, the Potency entry in assay [3], in assay [12] and in [8] was “inactive” each time. Besides, in assay [5], the activity, negative = inhibition is -7.89%.

(Values after PubChem BioAssay (NCATS).)
